Experimental data taken from PubChem BioAssay (EPA / NIEHS).
Where a structure was tested more than once in an assay, its records may differ in their call. Activity calls are given as the source filed them. The calls were made as follows: active = hit-call score of the fitted dose curve at least 0.9, where 1 is the maximum; inactive = score below 0.9.

assay: ATG_TA_CIS: Attagene CIS-FACTORIAL HepG2 Assay for human TA Basal Promoter (AID 2282964); settings: HepG2 Attagene CIS-factorial TA basal promoter reporter; actives raise or lower the signal
Experimental: ATG_CIS is a cell-based, multiplexed-readout assay that uses HepG2, a human liver cell line, with measurements taken at 24 hours after chemical dosing in a 24-well plate.ATG_TA_CIS is one of 52 assay component(s) measured or calculated from the ATG_CIS assay. It is designed to make measurements of mRNA induction, a form of inducible reporter, as detected with fluorescence intensity signals by Reverse transcription polymerase chain reaction (RT-PCR) and Capillary electrophoresis technology.Data from the assay component ATG_TA_CIS was analyzed into 1 assay endpoint. This assay endpoint, ATG_TA_CIS, was analyzed with bidirectional fitting relative to DMSO as the negative control and baseline of activity. Using a type of inducible reporter, measures of mRNA for gain or loss-of-signal activity can be used to understand the background control at the transcription factor-level as they relate to the gene . Furthermore, this assay endpoint can be referred to as a secondary readout, because this assay has produced multiple assay endpoints where this one serves a background control function. To generalize the intended target to other relatable targets, this assay endpoint is annotated to the background measurement intended target family, where the subfamily is internal marker.
Human liver HepG2 cells are transiently transfected with multiple reporter transcription units (MRTUs) in 6-well plates using FuGene 6 reagent (Roche; 3 ml FuGene/1 mg DNA). The MRTU constructs are regulated by a cis-regulating element (promoter). […] A major difference between the CIS and TRANS system is that in CIS activities of endogenous TFs are measured, whereas the TRANS assay evaluates changes in activities of exogenous, chimeric NR-Gal4 proteins. […] At the end of 24 hour incubation, total RNA was isolated using TriZol reagent (Invitrogen). The isolated RNA is then reverse-transcribed using oligo(dT) primer and Mo-MLV reverse transcriptase (Invitrogen) with DNAse I (Ambion) treatment for 30 min. The one-tenth of the produced cDNA was amplified by PCR using Taq DNA polymerase (Invitrogen) and two reporter sequence-specific primers. The PCR products were fluorescently labeled by primer extension with 6-arboxyfluorescein (6-FAM) 5'-labeled reporter sequence-specific primer (2 min at 95 C, 20 s at 68 C and 10 min at 72 C) and these products were digested with 5U of HpaI (New England Biolabs) for 2h at 37 C. The fragments were purified using Qiaquick PCR columns (Qiagen), analyzed on an ABI 3130xL genetic analyzer (Applied Biosystems) with peak positions identified by using a set of X-rhodamine (ROX)-labeled MapMarker1000 molecular weight standards (BioVentures). The raw capillary electrophoresis data was processed using Attagraph software (Attagene).

Compound	outcome	AC50
O=C1OCc2ccccc21	inactive	
CCCCCCC(O)CCOC(C)=O (stereo not given)	inactive	
CC(=O)C1C(=O)C=C(C)OC1=O (stereo not given)	inactive	
CC/C=C\CCOC(=O)C(C)C	inactive	
FC(F)(F)c1ccc(Cl)c(Cl)c1	inactive	
CCCCCCCCOS(=O)(=O)O	inactive	
COC(=O)c1cccc(C(=O)OC)c1	inactive	
CCCC1CCOC(C)S1 (stereo not given)	inactive	
C=COCC1CCC(COC=C)CC1 (stereo not given)	inactive	
CCCCCCCCCCCCCCCCCC(=O)OCCCCCCCCCCCCCC(C)C	inactive	
O=[N+]([O-])c1cc(N(CCO)CCO)ccc1NCCO	inactive	
O=C1CCCCCCCCCCCC(=O)OCCO1	inactive	
CC1=CCC(=C(C)C)CC1	inactive	
CCCCCCCCOC(C)=O	inactive	
CC(C)Cc1ccc(C(C)C(=O)O)cc1 (stereo not given)	inactive	
COc1ccc(C(C)=O)cc1	inactive	
Cc1cc(O)c2c(c1)C(=O)c1cc(O)cc(O)c1C2=O	inactive	
CC(C)C(=O)c1ccccc1	inactive	
C=C(C)C(=O)OCCC[Si](OC)(OC)OC	inactive	
NCCN1CCNCC1	inactive	

Compound	outcome	AC50
CC(=O)c1ccc(O)cc1	inactive	
CN1CCc2cccc3c2[C@H]1Cc1ccc(O)c(O)c1-3	inactive	
CCCCN(CCO)CCO	inactive	
NC(=O)NC(N)=O	inactive	
O=C(O)c1cccc(Cl)n1	inactive	
[Cu+]	inactive	
C=CC(O)CCCCC (stereo not given)	inactive	
CCOC(=O)COC(=O)c1ccccc1C(=O)OCC	inactive	
O=C(O)CS	inactive	
CC(=O)C1=C(C)[C@@H]2C[C@@]3(C1)[C@H](C)CC[C@H]3C2(C)C		159 µM (active)
CCCCCCCCCCCCN1CCOCC1	inactive	
CCCCCCCCCCOC(=O)c1ccccc1C(=O)OCCCCCCCC	inactive	
CC1=CC[C@@H]2C[C@H]1C2(C)C	inactive	
[O-]/[N+](=N\O)c1ccccc1	inactive	
N=C1N=C(N)c2ccccc21	inactive	
c1ccc(Sc2ccccc2)cc1	inactive	
C=C(C)C(N)=O	inactive	
C#C[C@]1(O)CC[C@H]2[C@@H]3CCc4cc(O)ccc4[C@H]3CC[C@@]21C	inactive	132 µM (active)
OCCCO	inactive	
